According to the supplement of paper PMC12669032:
Values without a mark were called inactive.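 Rule for the calls: active = AUC reduced over 20% with Padj below 0.05 in at least 2 of 3 replicates; inactive = otherwise.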

Test system: Bacteroides clarus
Test: growth AUC relative to DMSO control (median of replicates) (fraction); higher = more growth (less inhibition), active = hit call of the paper
Settings: 20 µM; 24 h
In short: (§1)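 Gut bacterial monocultures in mGAM were treated with 20 µM compound (1% DMSO) and grown anaerobically at 37 °C in round-bottom 96-well plates from OD600 0.05. OD600 was read hourly for 24 h, with the minimum OD set to 0. Area under the growth curve was normalised to the plate median of solvent-only wells, or to row and column medians on the industrial chemical plate. Each value is the median of three biological replicates, each grown on a separate day.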

Going from `CC(C)c1cccc2c(=O)c3ccccc3sc12` to `O=C(O)Cc1cccc2ccccc12`, the “growth AUC” value falls from 1.03 to 0.969.

Going from `CP(=O)(O)CCC(=O)O` to `COCCN(C(=O)CO)c1c(C)cccc1C(=O)O`, the “growth AUC” value rises from 0.956 to 1.

First: ClC(COCC(Cl)C(Cl)(Cl)Cl)C(Cl)(Cl)Cl (stereo not drawn)
Second: CCCCC(CC)COC(=O)COc1ccc(Cl)cc1C (stereo not drawn)
The “growth AUC” value of the first is lower: 0.942 for the first, 0.997 for the second.

First: CCc1cccc(C)c1N(C(=O)CS(=O)(=O)[O-])C(C)COC.[Na+] (stereo not drawn)
Second: COCC(=O)N(c1c(C)cccc1C)C(C)C(=O)O (stereo not drawn)
The “growth AUC” value of the first is lower: 0.987 for the first, 1 for the second.

Going from `COCC(=O)N(c1c(C)cccc1C(=O)O)C(C)C(=O)O` (stereo not drawn) to `CCc1cccc(C)c1NC(=O)C(=O)O`, the “growth AUC” value rises from 0.979 to 0.999.

Going from `COC(=O)C(C)Oc1ccc(Oc2ccc(C(F)(F)F)cn2)cc1` (stereo not drawn) to `CCOC(=O)C(C)Oc1ccc(Oc2nc3ccc(Cl)cc3o2)cc1` (racemic), the “growth AUC” value falls from 0.992 to 0.96.

Going from `O=S(Cc1ccc(Cl)cc1)c1ccc(Cl)cc1` (stereo not drawn) to `CN(C)C(=O)Nc1ccc(Oc2ccc(Cl)cc2)cc1`, the “growth AUC” value falls from 0.978 to 0.948.

Compared with `O=C(O)c1ccc(Cl)cc1Cl`, `CN(C)C(=O)Nc1ccc(Cl)c(Cl)c1` is lower in “growth AUC” value: 0.989 for the first, 0.975 for the second.

First: Nc1ccc(S(=O)(=O)Nc2cnc3ccccc3n2)cc1
Second: NC(=O)Cc1cccc2ccccc12
The “growth AUC” value of the first is lower: 0.99 for the first, 1.03 for the second.

Compared with `COC(=O)c1ccc(CNS(C)(=O)=O)cc1S(=O)(=O)NC(=O)Nc1nc(OC)cc(OC)n1`, `COC(=O)c1c(Cl)nn(C)c1S(=O)(=O)NC(=O)Nc1nc(OC)cc(OC)n1` is higher in “growth AUC” value: 1.02 for the first, 1.07 for the second.

First: CC(C)(NC(=O)NCc1ccccc1Cl)c1ccccc1
Second: CC(C)(NC(=O)C(Br)C(C)(C)C)c1ccccc1 (stereo not drawn)
The “growth AUC” value of the first is higher: 1.03 for the first, 0.924 for the second.

Compared with `CCC(C)Nc1nc(N)nc(Cl)n1` (stereo not drawn), `CCc1nc2ncnn2c(N)c1CCCCCC(=O)O.Cl` is higher in “growth AUC” value: 0.995 for the first, 1.07 for the second.

Compared with `Cc1cccc(C)c1N(C(=O)CCl)C1CCOC1=O` (stereo not drawn), `CC1=C(C(=O)Nc2ccccc2)CCCO1` is higher in “growth AUC” value: 0.993 for the first, 1.01 for the second.

First: NC(Cn1cncn1)C(=O)O (stereo not drawn)
Second: O=C(O)COc1ccc(Cl)c2cccnc12
The “growth AUC” value of the first is lower: 0.992 for the first, 1.03 for the second.

Compared with `Cn1cc(C(=O)Nc2ccccc2-c2cc(F)c(F)c(F)c2)c(C(F)F)n1`, `Cc1nn(C)c(F)c1C(=O)Nc1ccccc1C(C)CC(C)C` (stereo not drawn) is higher in “growth AUC” value: 0.937 for the first, 0.959 for the second.

Going from `CC(C)c1ccccc1` to `c1ccc(Nc2ccccc2)cc1`, the “growth AUC” value falls from 1.01 to 0.94.

First: CCCCCCCCSCCO
Second: CCc1ccc(O)cc1
The “growth AUC” value of the first is lower: 0.967 for the first, 1.01 for the second.

First: CN(C)C(N)=O
Second: CNC(=O)Nc1nc2ccccc2s1
The “growth AUC” value of the first is lower: 0.998 for the first, 0.999 for the second.

Compared with `N#Cc1ccccc1NC(=O)c1snc(Cl)c1Cl`, `CC(C)([CH2][Sn]([CH2]C(C)(C)c1ccccc1)([CH2]C(C)(C)c1ccccc1)[O][Sn]([CH2]C(C)(C)c1ccccc1)([CH2]C(C)(C)c1ccccc1)[CH2]C(C)(C)c1ccccc1)c1ccccc1` is higher in “growth AUC” value: 0.982 for the first, 1.01 for the second.

In the case of `O.O=C(Nc1ccc([N+](=O)[O-])cc1Cl)c1cc(Cl)ccc1O`, the “growth AUC” value is reported as 0.00802 (active).

Test system: Bacteroides dorei
Test: as above
Settings: 20 µM; 24 h
In short: as §1

First: CC(C)c1cccc2c(=O)c3ccccc3sc12
Second: O=C(O)Cc1cccc2ccccc12
The “growth AUC” value of the first is lower: 0.913 for the first, 0.971 for the second.

Going from `CP(=O)(O)CCC(=O)O` to `COCCN(C(=O)CO)c1c(C)cccc1C(=O)O`, the “growth AUC” value falls from 1.01 to 0.964.

Going from `ClC(COCC(Cl)C(Cl)(Cl)Cl)C(Cl)(Cl)Cl` (stereo not drawn) to `CCCCC(CC)COC(=O)COc1ccc(Cl)cc1C` (stereo not drawn), the “growth AUC” value falls from 1.01 to 0.977.

First: CCc1cccc(C)c1N(C(=O)CS(=O)(=O)[O-])C(C)COC.[Na+] (stereo not drawn)
Second: COCC(=O)N(c1c(C)cccc1C)C(C)C(=O)O (stereo not drawn)
The “growth AUC” value of the first is lower: 0.91 for the first, 1.01 for the second.

Compared with `COCC(=O)N(c1c(C)cccc1C(=O)O)C(C)C(=O)O` (stereo not drawn), `CCc1cccc(C)c1NC(=O)C(=O)O` is lower in “growth AUC” value: 1.01 for the first, 1 for the second.

First: COC(=O)C(C)Oc1ccc(Oc2ccc(C(F)(F)F)cn2)cc1 (stereo not drawn)
Second: CCOC(=O)C(C)Oc1ccc(Oc2nc3ccc(Cl)cc3o2)cc1 (racemic)
The “growth AUC” value of the first is higher: 0.948 for the first, 0.94 for the second.

Compared with `O=S(Cc1ccc(Cl)cc1)c1ccc(Cl)cc1` (stereo not drawn), `CN(C)C(=O)Nc1ccc(Oc2ccc(Cl)cc2)cc1` is lower in “growth AUC” value: 0.986 for the first, 0.871 for the second.

First: O=C(O)c1ccc(Cl)cc1Cl
Second: CN(C)C(=O)Nc1ccc(Cl)c(Cl)c1
The “growth AUC” value of the first is higher: 0.994 for the first, 0.981 for the second.

Compared with `Nc1ccc(S(=O)(=O)Nc2cnc3ccccc3n2)cc1`, `NC(=O)Cc1cccc2ccccc12` is lower in “growth AUC” value: 1.02 for the first, 0.988 for the second.

First: COC(=O)c1ccc(CNS(C)(=O)=O)cc1S(=O)(=O)NC(=O)Nc1nc(OC)cc(OC)n1
Second: COC(=O)c1c(Cl)nn(C)c1S(=O)(=O)NC(=O)Nc1nc(OC)cc(OC)n1
The “growth AUC” value of the first is lower: 1.01 for the first, 1.02 for the second.

Compared with `CC(C)(NC(=O)NCc1ccccc1Cl)c1ccccc1`, `CC(C)(NC(=O)C(Br)C(C)(C)C)c1ccccc1` (stereo not drawn) is higher in “growth AUC” value: 0.925 for the first, 0.995 for the second.

First: CCC(C)Nc1nc(N)nc(Cl)n1 (stereo not drawn)
Second: CCc1nc2ncnn2c(N)c1CCCCCC(=O)O.Cl
The “growth AUC” value of the first is lower: 1.02 for the first, 1.03 for the second.

Going from `Cc1cccc(C)c1N(C(=O)CCl)C1CCOC1=O` (stereo not drawn) to `CC1=C(C(=O)Nc2ccccc2)CCCO1`, the “growth AUC” value rises from 0.971 to 1.01.

Going from `NC(Cn1cncn1)C(=O)O` (stereo not drawn) to `O=C(O)COc1ccc(Cl)c2cccnc12`, the “growth AUC” value falls from 0.983 to 0.976.

First: Cn1cc(C(=O)Nc2ccccc2-c2cc(F)c(F)c(F)c2)c(C(F)F)n1
Second: Cc1nn(C)c(F)c1C(=O)Nc1ccccc1C(C)CC(C)C (stereo not drawn)
The “growth AUC” value of the first is lower: 0.972 for the first, 0.988 for the second.

Compared with `CC(C)c1ccccc1`, `c1ccc(Nc2ccccc2)cc1` is higher in “growth AUC” value: 1.02 for the first, 1.03 for the second.

Going from `CCCCCCCCSCCO` to `CCc1ccc(O)cc1`, the “growth AUC” value falls from 1.02 to 0.95.

Compared with `CN(C)C(N)=O`, `CNC(=O)Nc1nc2ccccc2s1` is lower in “growth AUC” value: 0.982 for the first, 0.959 for the second.

First: N#Cc1ccccc1NC(=O)c1snc(Cl)c1Cl
Second: CC(C)([CH2][Sn]([CH2]C(C)(C)c1ccccc1)([CH2]C(C)(C)c1ccccc1)[O][Sn]([CH2]C(C)(C)c1ccccc1)([CH2]C(C)(C)c1ccccc1)[CH2]C(C)(C)c1ccccc1)c1ccccc1
The “growth AUC” value of the first is higher: 1.01 for the first, 0.989 for the second.

For `O.O=C(Nc1ccc([N+](=O)[O-])cc1Cl)c1cc(Cl)ccc1O`, the “growth AUC” value was 0.0256 (active).
